We go through five compounds from PubChem BioAssay (NCATS).

Inconclusive results are not listed. The source made the active and inactive calls. Unless noted, calls come from the whole dose curve; as a rule, active = well fitted curve in the direction sought with a large enough effect; inconclusive = small, poorly fitted or top-dose-only effect, or another doubt; inactive = no such curve, though single readings can be large; an effect the other way counts as inactive or inconclusive.

In assay [1] the target is Lysosomal acid glucosylceramidase (Homo sapiens) (UniProt P04062). The assay can be described thus: Glucocerebrosidase-p2 (AID 348; in the data active = potency below about 10 µM; note: potency is the fitted concentration of half-maximal effect). To be noted: purified GBA, blue fluorogenic substrate, 40 min. The method, boiled down: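 Compounds titrated from 0.6 nM upwards against 0.2 nM enzyme in pH 5.9 citric acid/KH2PO4, taurocholate, tween-20; blue fluorogenic substrate 80 uM, 40 min room temperature, stopped and read Ex 365/Em 440 for AC50.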
Sequence of Lysosomal acid glucosylceramidase (Homo sapiens) (P04062 whole entry, looked up): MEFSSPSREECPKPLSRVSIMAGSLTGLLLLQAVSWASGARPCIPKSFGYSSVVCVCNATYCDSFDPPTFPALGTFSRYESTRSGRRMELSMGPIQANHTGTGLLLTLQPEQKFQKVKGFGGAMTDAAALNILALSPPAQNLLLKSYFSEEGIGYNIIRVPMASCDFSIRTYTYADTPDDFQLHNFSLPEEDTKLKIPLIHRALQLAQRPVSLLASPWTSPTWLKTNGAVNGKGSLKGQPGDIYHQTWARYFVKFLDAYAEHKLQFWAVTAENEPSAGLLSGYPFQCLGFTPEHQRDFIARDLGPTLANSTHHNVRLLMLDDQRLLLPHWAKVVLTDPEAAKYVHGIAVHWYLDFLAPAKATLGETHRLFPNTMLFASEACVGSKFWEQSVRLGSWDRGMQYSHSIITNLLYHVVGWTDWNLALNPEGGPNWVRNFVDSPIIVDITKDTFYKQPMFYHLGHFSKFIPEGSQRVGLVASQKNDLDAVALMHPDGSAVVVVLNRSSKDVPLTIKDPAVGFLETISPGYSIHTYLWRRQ

A short description of assay [2]: AP1 Signaling Pathway (AID 357; active = well fitted curve in either direction with a large enough effect, not every such curve was filed as active; note: % is set by controls: 0 for no effect and ±100 for the full control effect). As to conditions: ME-180 AP-1-bla reporter, EGF-induced, beta-lactamase ratio, 5 h; at 7.69 µM (top of the series) unless noted. The method, boiled down: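 Cells are seeded overnight, exposed to compound titrations and an EC50 level of EGF for 5 hours at 37 °C, then loaded with CCF4 dye for 2.5 hours. Beta-lactamase activity under the AP-1 element is read as a blue/green ratio.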

Assay [3] has as its target Cytochrome P450 1A2 (Homo sapiens) (UniProt P05177). Description: p450-cyp1a2 (AID 410; calls by dose curve; note: potency is the fitted concentration of half-maximal effect;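 for activity change, negative = inhibition: -100% = full effect of reference inhibitor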). To be noted: recombinant CYP1A2, luciferin-ME demethylation, luminescence; series mostly up to 57 µM. The method, boiled down: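 Human CYP1A2 (20nM) demethylated Luciferin-ME at its Km (100uM) in 100mM KPO4. After 10 min compound preincubation, NADPH regeneration ran the reaction 60 min at room temperature. Luciferin was read by luminescence, normalized to 57 uM furafylline.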

The nature of assay [4]: NFAT Signaling Pathway (AID 444; active = well fitted curve in either direction with a large enough effect, not every such curve was filed as active;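 note: carbachol stimulus at about its EC50 of 1 µM final; % is set by controls: 0 for no effect and ±100 for the full control effect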). To be noted: Jurkat NFAT-bla M1, carbachol, beta-lactamase ratio, 5 h; at 7.69 µM (top of the series) unless noted. The method, boiled down:
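Read-out: CCF4 FRET ratio (460 nm/530 nm) after 1 h RT dye loading, used for %activity and AC50 from titration series. Cells: Jurkat NFAT-β-lactamase/M1 line, treated with compound plus 1 uM carbachol for 5 h, 37 °C.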

A short description of assay [5]: Stat Signaling Pathway (AID 446; active = well fitted curve in either direction with a large enough effect, not every such curve was filed as active;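 note: ME-180 cervical cancer cells given 40 pM IL-6 alongside compound; SIE-controlled beta-lactamase reporter measured as 460/530 nm FRET emission ratio; % is set by controls: 0 for no effect and ±100 for the full control effect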). To be noted: ME-180 (cervical carcinoma) SIE beta-lactamase reporter, IL-6 stimulated, 5 h; at 7.69 µM (top of the series) unless noted. A digest of the protocol:
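IL-6/STAT signaling read in ME-180 cells via an SIE beta-lactamase reporter. Stimulus was 40 pM IL-6 (its AC50) for 5 hrs, so both activation and inhibition register.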

For assay [6], the target named is Glucocorticoid receptor (Homo sapiens) (UniProt P04150). The assay can be described thus: GR-GFP Redistribution (AID 450;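 active = compounds whose dose series gives a full or clear partial fitted curve of increased nuclear translocation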; note: potency is the fitted concentration of half-maximal effect). To be noted: U2OS GR-GFP nuclear translocation, laser cytometry, 2 h.
Sequence of Glucocorticoid receptor (Homo sapiens) (P04150 whole entry, looked up, the tested form may be a part): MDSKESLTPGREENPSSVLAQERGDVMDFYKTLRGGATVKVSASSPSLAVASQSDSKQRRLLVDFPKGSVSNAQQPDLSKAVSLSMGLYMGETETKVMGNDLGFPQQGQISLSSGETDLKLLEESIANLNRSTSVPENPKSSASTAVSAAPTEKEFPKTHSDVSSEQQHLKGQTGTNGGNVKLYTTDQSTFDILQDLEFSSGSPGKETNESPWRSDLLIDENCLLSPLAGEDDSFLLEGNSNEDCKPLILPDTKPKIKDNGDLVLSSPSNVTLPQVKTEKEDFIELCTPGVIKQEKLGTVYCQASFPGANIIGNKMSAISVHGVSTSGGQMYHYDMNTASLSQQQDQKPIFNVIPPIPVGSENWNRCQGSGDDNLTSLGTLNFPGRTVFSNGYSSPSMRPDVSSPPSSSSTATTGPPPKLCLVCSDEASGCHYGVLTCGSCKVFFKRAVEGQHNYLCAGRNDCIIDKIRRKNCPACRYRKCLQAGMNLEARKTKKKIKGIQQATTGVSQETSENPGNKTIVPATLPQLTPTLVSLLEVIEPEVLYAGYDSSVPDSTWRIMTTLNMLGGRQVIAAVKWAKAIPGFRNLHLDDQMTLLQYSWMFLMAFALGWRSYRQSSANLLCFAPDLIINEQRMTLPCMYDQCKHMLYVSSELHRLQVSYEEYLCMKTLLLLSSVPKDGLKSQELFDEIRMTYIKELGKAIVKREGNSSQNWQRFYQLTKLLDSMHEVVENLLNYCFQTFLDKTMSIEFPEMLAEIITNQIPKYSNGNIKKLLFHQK
The target is the same in assay [7]. Description: GR-EFC Redistribution (AID 451; calls by dose curve; note: potency is the fitted concentration of half-maximal effect). To be noted: CHO-K1 GR-EFC translocation, beta-gal luminescence, 2 h. The method, boiled down: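 Translocation of GR-ED fusion to nuclear EA restores b-gal, read by luminescence after 1 h room-temperature detection. Engineered CHO-K1 biosensor cells, 1,000/well, exposed 2 h at 37 C to titrations up to 46 uM final.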

For assay [8], the target named is Mitogen-activated protein kinase 10 (Mus musculus) (UniProt Q61831). Description: JNK3 AlphaScreen Assay (AID 530; active = well fitted curve in either direction with a large enough effect, not every such curve was filed as active;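 note: kinase came from lysate of stimulated human HepG2 cells; signal reports phosphorylation of biotinylated GST-cJun 1-79 at Ser73 with 10 µM ATP; % is set by controls: 0 for no effect and ±100 for the full control effect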). To be noted: JNK3 lysate, c-Jun phosphorylation; series mostly up to 57.1 µM. A digest of the protocol:
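Room-temperature AlphaScreen kinase assay; pre-activated HepG2 lysate as JNK3 source, biotin-GST-cJun(1-79) substrate, 10 uM ATP, compound 15 min preincubation.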

For assay [9], the target named is Cytochrome P450 3A4 (Homo sapiens) (UniProt P08684). The assay can be described thus: qHTS Assay for Activators of Cytochrome P450 3A4 (AID 885). Note: nearly all actives have a fitted effect of over 65% in size. As to conditions: recombinant CYP3A4, Luciferin-PPXE luminescence, 60 min; series mostly up to 57.1 µM. A digest of the protocol:
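Quantitative HTS format: compounds preincubated with 20nM human CYP3A4 and Luciferin-PPXE substrate at KM, reaction started by NADPH regeneration, stopped after 60 min, luciferase luminescence read 20 min later.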
In general terms: Quantitative high-throughput screening tests each substance at several concentrations.

For assay [10], the target named is Cytochrome P450 2C19 (Homo sapiens) (UniProt P33261). Description: qHTS Assay for Inhibitors and Substrates of Cytochrome P450 2C19 (AID 899). Note: potency is the fitted concentration of half-maximal effect; nearly all actives have a fitted effect of over 60% in size. To be noted: recombinant CYP2C19, luciferin-H EGE luminescence; series mostly up to 57.1 µM. The method, boiled down: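 5nM enzyme + 10uM Luciferin-H EGE (=KM), 50mM KPO4; cpd pin-transferred, 10 min 37C; NADPH regen, 60 min 37C; stopped w/ luciferin detection reagent, 20 min; luminescence. Normalized to 57uM ketoconazole (AC100).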
Sequence of Cytochrome P450 2C19 (Homo sapiens) (P33261 whole entry, looked up): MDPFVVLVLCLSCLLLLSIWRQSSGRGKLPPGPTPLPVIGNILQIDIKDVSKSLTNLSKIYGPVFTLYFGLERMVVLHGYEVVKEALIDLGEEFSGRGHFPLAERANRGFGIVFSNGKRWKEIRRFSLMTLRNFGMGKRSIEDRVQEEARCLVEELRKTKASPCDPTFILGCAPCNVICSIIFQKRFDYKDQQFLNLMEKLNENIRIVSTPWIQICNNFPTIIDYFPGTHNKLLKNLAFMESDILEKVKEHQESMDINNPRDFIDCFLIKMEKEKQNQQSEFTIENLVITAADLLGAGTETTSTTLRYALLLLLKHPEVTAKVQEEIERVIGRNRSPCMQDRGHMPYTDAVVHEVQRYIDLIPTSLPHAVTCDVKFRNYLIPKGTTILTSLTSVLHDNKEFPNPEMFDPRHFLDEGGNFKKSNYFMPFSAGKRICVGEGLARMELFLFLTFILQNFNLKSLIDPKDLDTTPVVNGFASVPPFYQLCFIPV

Assay [11] is described as follows: qHTS Assay for Lipid Storage Modulators (AID 1519; calls by dose curve). As to conditions: Drosophila S3 cells, BODIPY lipid droplet/cell ratio, laser cytometry, cells loaded with oleic acid; for activity change, negative = inhibition: at 57.5 µM (top of the series). The method, boiled down:
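Cells seeded at 5,000 per well were treated with compounds over a concentration series and loaded with oleic acid (400 uM, as added). Lipid droplet fluorescence (488 nm excitation, 500-530 nm channel) was read by laser-scanning cytometry and normalized to 20 uM Triacsin C.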

In assay [12] the target is Dual specificity protein kinase CLK4 (Homo sapiens) (UniProt Q9HAZ1). The assay can be described thus: qHTS Assay for Inhibitors of CDC-like Kinase 4 (Kinase-Glo Assay) (AID 1770). Note: nearly all actives have a fitted effect of over 65% in size. Note: potency is the fitted concentration of half-maximal effect. To be noted: recombinant Clk4, Kinase-Glo ATP depletion luminescence; series mostly up to 66.7 µM. The method, boiled down:
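Readout: Kinase-Glo luminescence from ATP left after a 4.5 h room-temperature reaction of 25 nM Clk4 with 100 uM RS peptide and 1 uM ATP (final). Buffer: 25 mM Tris pH 7.5, 10 mM MgCl2.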

The target is the same in assay [13]. The assay can be described thus: qHTS Assay for Inhibitors of CDC-like Kinase 4 (ADP-Glo Assay) (AID 1771). Note: nearly all actives have a fitted effect of over 70% in size. Note: potency is the fitted concentration of half-maximal effect. As to conditions: recombinant CLK4, ADP-Glo luminescence; series mostly up to 80 µM. The method, boiled down:
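Clk4 (25 nM) was incubated 1 hr at room temperature with 100 uM RS repeat peptide and 1 uM ATP in buffer with 2 mM MgCl2, 0.5 mM EGTA, 2.5 mM DTT. ADP formed was quantified by ADP-Glo luminescence.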

The target is the same in assay [14]. The assay can be described thus: qHTS Assay for Inhibitors of CDC-like Kinase 4 (ADP-FP Assay) (AID 1795). Note: nearly all actives have a fitted effect of over 60% in size. Note: potency is the fitted concentration of half-maximal effect. As to conditions: Transcreener ADP fluorescence polarization; series mostly up to 50 µM. The method, boiled down:
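FP readout: Orange Transcreener ADP2 tracer (4 nM) plus ADP antibody, read after 30 min at room temperature. Kinase step: 6.25 nM Clk4, 100 uM RS peptide, 1 uM ATP, pH 7.5, 1 h.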

For assay [15], the target named is Ubiquitin carboxyl-terminal hydrolase 1 (Homo sapiens) (UniProt O94782). Description: Inhibitors of USP1/UAF1: Pilot qHTS (AID 504865).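 Note: rhodamine fluorescence freed from ubiquitin-rhodamine substrate followed over time; top concentration of the series differs between compounds; % is set by controls: 0 for no effect and ±100 for the full control effect; nearly all actives have a fitted effect of over 35% in size.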 As to conditions: purified USP1/UAF1, Ub-rhodamine cleavage fluorescence; series mostly up to 54.9 µM. The method, boiled down:
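1nM USP1/UAF1 + cpd, 15 min RT; start w/ Ub-Rho 150nM final; kinetic FL 480/540 nm, 6 reads q60 s. Buffer 50mM HEPES pH 7.8, 0.5mM EDTA, 1mM TCEP, 0.01% Tween-20, 0.1 mg/ml BSA.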

In assay [16] the target is 3',5'-cyclic-AMP phosphodiesterase 4B (Homo sapiens) (UniProt Q07343). The assay can be described thus: qHTS Assay for Inhibitors of PDE-IV (AID 607; active = well fitted activation curve with a large enough effect in the main read-out, with a control signal flat, not every such curve was filed as active; note: % of control where 0% means no effect). As to conditions: HEK293 ACTOne CNG channel cells, membrane potential fluorescence; series mostly up to 22.9 µM. The method, boiled down: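 Live HEK293 cells with a modified cyclic nucleotide-gated (CNG) channel report intracellular cAMP via membrane-potential dye fluorescence (ex 535/em 590 nm). Endogenous PDE-IV was targeted. Compounds were tested at up to 22.9 uM final; RO 20-1724 100 uM served as control.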
Sequence of 3',5'-cyclic-AMP phosphodiesterase 4B (Homo sapiens) (Q07343 whole entry, looked up): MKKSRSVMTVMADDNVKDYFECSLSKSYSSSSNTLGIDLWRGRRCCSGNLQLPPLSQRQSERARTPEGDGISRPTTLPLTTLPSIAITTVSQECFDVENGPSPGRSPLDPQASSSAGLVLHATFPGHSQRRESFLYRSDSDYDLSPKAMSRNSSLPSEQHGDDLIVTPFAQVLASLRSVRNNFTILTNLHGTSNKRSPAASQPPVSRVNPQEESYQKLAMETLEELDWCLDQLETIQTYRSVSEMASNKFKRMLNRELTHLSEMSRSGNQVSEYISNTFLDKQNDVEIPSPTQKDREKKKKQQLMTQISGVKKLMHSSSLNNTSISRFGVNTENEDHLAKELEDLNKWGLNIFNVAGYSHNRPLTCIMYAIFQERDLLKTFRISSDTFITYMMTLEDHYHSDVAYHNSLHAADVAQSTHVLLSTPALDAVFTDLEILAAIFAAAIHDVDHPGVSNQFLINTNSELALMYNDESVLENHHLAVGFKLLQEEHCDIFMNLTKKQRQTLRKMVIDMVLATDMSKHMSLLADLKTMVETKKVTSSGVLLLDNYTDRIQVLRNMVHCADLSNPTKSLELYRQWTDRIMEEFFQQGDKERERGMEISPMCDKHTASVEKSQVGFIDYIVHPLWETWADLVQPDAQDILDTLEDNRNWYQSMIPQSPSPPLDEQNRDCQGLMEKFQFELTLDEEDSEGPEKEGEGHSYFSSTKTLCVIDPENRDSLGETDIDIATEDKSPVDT

The target of assay [17] is Cytochrome P450 3A4 (Homo sapiens) (UniProt P08684). Description: qHTS Assay for Inhibitors and Substrates of Cytochrome P450 3A4 (AID 884). Note: potency is the fitted concentration of half-maximal effect; nearly all actives have a fitted effect of over 50% in size. To be noted: recombinant CYP3A4, Luciferin-PPXE luminescence; series mostly up to 57.1 µM. The method, boiled down: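 20 nM human CYP3A4 with 25 uM Luciferin-PPXE (at KM) in 200 mM KPO4, preincubated 10 min with compound; NADPH regeneration started a 60 min RT reaction. Luciferin detected by luminescence, normalized to 57 uM ketoconazole as full inhibition.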
Sequence of Cytochrome P450 3A4 (Homo sapiens) (P08684 whole entry, looked up): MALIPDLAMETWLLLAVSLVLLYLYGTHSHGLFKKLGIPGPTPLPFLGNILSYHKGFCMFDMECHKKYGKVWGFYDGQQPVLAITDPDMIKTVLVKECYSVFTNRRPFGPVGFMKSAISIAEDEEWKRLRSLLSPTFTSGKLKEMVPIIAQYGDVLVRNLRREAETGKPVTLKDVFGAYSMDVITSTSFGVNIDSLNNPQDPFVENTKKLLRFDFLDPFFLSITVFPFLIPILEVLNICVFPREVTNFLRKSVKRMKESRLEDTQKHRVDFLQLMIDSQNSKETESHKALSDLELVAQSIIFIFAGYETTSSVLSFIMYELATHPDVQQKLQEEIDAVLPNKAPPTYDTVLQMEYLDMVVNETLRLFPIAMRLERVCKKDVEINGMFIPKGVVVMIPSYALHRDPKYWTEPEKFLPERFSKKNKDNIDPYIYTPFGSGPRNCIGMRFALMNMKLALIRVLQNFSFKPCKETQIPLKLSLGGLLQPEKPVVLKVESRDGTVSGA

[18] abbreviates: measured here: cell count channel max response.
Where [19] appears, read: measured here: lipid channel max response.

Sequence of Cytochrome P450 1A2 (Homo sapiens) (P05177 whole entry, looked up): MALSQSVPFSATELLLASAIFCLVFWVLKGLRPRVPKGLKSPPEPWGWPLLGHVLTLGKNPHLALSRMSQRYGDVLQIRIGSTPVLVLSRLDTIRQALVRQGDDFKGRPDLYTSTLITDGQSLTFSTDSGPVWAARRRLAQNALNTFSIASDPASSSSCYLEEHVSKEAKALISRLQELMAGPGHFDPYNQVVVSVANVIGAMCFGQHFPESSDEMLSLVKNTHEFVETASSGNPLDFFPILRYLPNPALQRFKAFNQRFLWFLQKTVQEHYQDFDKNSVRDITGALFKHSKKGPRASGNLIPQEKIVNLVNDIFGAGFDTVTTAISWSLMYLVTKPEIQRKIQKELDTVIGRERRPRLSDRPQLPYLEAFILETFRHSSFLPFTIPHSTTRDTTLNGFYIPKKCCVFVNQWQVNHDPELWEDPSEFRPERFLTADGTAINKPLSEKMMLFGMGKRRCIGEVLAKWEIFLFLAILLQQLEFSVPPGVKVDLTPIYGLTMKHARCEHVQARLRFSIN
Sequence of Ubiquitin carboxyl-terminal hydrolase 1 (Homo sapiens) (O94782 whole entry, looked up): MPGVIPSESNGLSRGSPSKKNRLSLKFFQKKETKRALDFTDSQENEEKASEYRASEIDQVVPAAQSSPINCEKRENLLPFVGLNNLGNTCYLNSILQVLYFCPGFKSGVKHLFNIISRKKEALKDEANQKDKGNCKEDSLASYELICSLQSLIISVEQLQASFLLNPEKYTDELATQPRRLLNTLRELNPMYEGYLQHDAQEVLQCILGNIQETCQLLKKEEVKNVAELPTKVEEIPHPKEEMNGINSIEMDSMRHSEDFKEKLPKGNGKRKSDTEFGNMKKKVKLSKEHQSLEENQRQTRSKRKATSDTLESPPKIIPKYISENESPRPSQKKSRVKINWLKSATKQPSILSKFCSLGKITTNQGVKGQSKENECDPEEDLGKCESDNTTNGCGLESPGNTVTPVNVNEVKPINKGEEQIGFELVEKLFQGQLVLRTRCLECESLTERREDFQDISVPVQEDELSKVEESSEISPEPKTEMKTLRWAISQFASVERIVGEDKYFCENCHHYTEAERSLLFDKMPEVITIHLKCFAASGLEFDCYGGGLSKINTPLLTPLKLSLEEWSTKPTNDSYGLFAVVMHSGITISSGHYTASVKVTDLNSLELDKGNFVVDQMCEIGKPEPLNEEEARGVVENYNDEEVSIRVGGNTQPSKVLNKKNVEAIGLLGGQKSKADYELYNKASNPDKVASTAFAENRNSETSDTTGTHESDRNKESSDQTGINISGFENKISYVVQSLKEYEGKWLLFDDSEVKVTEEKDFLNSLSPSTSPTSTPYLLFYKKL
Sequence of Dual specificity protein kinase CLK4 (Homo sapiens) (Q9HAZ1 whole entry, looked up): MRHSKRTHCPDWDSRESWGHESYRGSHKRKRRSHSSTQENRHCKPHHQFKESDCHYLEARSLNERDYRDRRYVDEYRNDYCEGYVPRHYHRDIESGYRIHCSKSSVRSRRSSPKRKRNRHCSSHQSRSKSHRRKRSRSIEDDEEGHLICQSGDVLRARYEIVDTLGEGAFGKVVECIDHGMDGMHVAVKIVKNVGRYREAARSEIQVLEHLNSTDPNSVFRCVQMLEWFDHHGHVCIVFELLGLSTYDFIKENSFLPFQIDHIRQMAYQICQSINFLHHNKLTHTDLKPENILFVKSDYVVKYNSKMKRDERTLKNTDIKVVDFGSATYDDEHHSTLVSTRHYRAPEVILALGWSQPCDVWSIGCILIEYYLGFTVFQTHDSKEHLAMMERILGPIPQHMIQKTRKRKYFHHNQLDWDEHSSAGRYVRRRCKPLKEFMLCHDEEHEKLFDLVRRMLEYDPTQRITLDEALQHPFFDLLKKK

With `COc1ccccc1-c1ccc2ncnc(NCc3ccccc3)c2c1`, the Potency was > 11.4 µM (inactive) in assay [1]; 2 µM (active) in [3]; > 46 µM (inactive) in assay [6]; > 46 µM (inactive) in [7]; 3.98 µM (active) in assay [10]; 3.98 µM (active) in assay [12]. Also, the Potency in assay [13] is 6.31 µM (active); in assay [14] it was 2.82 µM (active). Further, the activity change, negative = inhibition in assay [2] is -25.6% (inactive); in assay [4] it was 0.253% (inactive); in assay [11], -15.2% (inactive). For the same compound, in assay [5], the activity, negative = inhibition is -8.43% (inactive). The Potency entry in [8], in assay [9] and in assay [15] was “inactive” each time. The max response in [11] (setting [18]) was -12.6%; in [11] (setting [19]), -27.8%.
For `CN(C)Cc1ccccc1-c1cc(NCc2ccccc2)ncn1`, the Potency in assay [1] is > 11.4 µM (inactive); in [6] it was > 46 µM (inactive); in assay [7], > 46 µM (inactive). For the same compound, the activity change, negative = inhibition in [2] was -0.0154% (inactive); in [11], 4.72% (inactive). Also, the Potency result in assay [3], in assay [8], in assay [12], in [13], in assay [14] and in assay [15] was “inactive” each time. For the same compound, the activity, negative = inhibition in [5] was 12.3% (inactive). For the same compound, the max response came to 6.7% in assay [11] (setting [18]) and 9.63% in assay [11] (setting [19]).
Take `COc1cccc(-c2ccc3ncnc(NCCc4c[nH]c5ccc(OC)cc45)c3c2)c1`: the Potency in assay [1] is > 11.4 µM (inactive); in assay [3] it was 3.98 µM (active); in [6] it was > 46 µM (inactive); in assay [7], > 46 µM (inactive); in assay [17], 1.26 µM (active); in assay [10], 3.16 µM (active). Further, the Potency was 5.01 µM (active) in assay [12], 3.98 µM (active) in [13] and 0.631 µM (active) in [14]. Besides, the activity change, negative = inhibition in assay [4] was -6.66% (inactive); in assay [11], -3.93% (inactive). Also, the Potency entry in assay [16], in assay [9] and in assay [15] was “inactive” throughout. The max response is -24.6% in assay [11] (setting [18]) and -27.9% in assay [11] (setting [19]).
Regarding `CN(C)Cc1ccccc1-c1cc(NCc2cccs2)ncn1`, the Potency is > 11.4 µM (inactive) in assay [1], 25.1 µM (active) in assay [3], > 46 µM (inactive) in assay [6] and > 46 µM (inactive) in assay [7]. For the same compound, the activity change, negative = inhibition in assay [2] is 9.46% (inactive); in assay [11], 3.12% (inactive). For the same compound, the activity, negative = inhibition in [5] is 1.42% (inactive). Also, the Potency entry in [8], in assay [16], in assay [9], in assay [12], in assay [13] and in assay [14] was “inactive” throughout. Besides, in [15], the Potency result is “inactive”. For the same compound, the figures for the max response in assay [11] (setting [18]) and in assay [11] (setting [19]) were 23.4% and 25.3%, respectively.
Consider `COCCn1c(=O)c(-c2ccccc2)nc2cnc(N(C)C)nc21`, for which the Potency in assay [1] was > 11.4 µM (inactive); in [3] it was 3.16 µM (active); in assay [6], > 9.22 µM (inactive); in assay [7], > 46 µM (inactive). The values for the activity change, negative = inhibition in assay [2], in assay [4] and in assay [11] were -2% (inactive), 10.9% (inactive) and 6.53% (inactive), respectively. Also, the Potency result in [9], in [12], in [13], in assay [14] and in [15] was “inactive” throughout. For the same compound, the results for the max response in assay [11] (setting [18]) and in assay [11] (setting [19]) were 12.4% and 13.8%, respectively.
